SMILES strings stand for the structures. About 83,000 compounds went through this panel and 20% of them were active in at least one assay; those are over-represented in the sample as a whole.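 Activity criterion: percent growth below 10, measured after cells in 96-well plates were exposed to a single compound concentration for 48 hours.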 Unmarked numbers belong to inactive results. Active and inactive are the calls of the source.

Among the test systems are HCT-15 colon; HT29 colon; SNB-75 CNS; SNB-19 CNS; U251 CNS; PC-3 prostate; SK-MEL-5 melanoma; UACC-62 melanoma; LOX IMVI melanoma; SK-MEL-28 melanoma.
Holding throughout (assay): NCI-60 one-dose screen, 48 h (100 = growth as untreated, 0 = no growth, -100 = all killed)
What all share (settings): 10 µM unless noted

With `CCN1C(=O)N(CC)C2C1NN=c1s/c(=C\c3ccc([N+](=O)[O-])cc3)c(=O)n12` (stereo not given), the growth with HCT-15 colon is 16.3%; with HT29 colon, 5.2% (active); in the assay on SNB-75 CNS it was 0.315% (active); with SNB-19 CNS, 31.6%; in the assay on U251 CNS, 20.8%; with PC-3 prostate, 32.6%. The growth with SK-MEL-5 melanoma is 27.6%; in the assay with UACC-62 melanoma it was 27.7%; with LOX IMVI melanoma, 36.8%; in the assay with SK-MEL-28 melanoma, 64.1%.

As for `COc1ccc(S(=O)(=O)NC2c3ccccc3CC2O)cc1OC` (stereo not given), the growth is 102% in the assay on HCT-15 colon; 107% with HT29 colon; 80.1% with SNB-75 CNS; 98.6% with SNB-19 CNS; 102% with U251 CNS; 97.8% in the assay with PC-3 prostate. For the same compound, the growth is 103% in the assay with SK-MEL-5 melanoma, 96.2% in the assay with UACC-62 melanoma, 102% in the assay with LOX IMVI melanoma and 114% in the assay with SK-MEL-28 melanoma.

Turning to `CC1(C)CC(=O)C2=C(C1)OC(C(=O)c1ccccc1)C2c1cccc(Oc2ccccc2)c1` (stereo not given), the growth was 45.6% with HCT-15 colon; 43.1% with HT29 colon; 40.7% in the assay on SNB-75 CNS; 60.8% in the assay on SNB-19 CNS; 40.8% in the assay with U251 CNS; 24% in the assay on PC-3 prostate. The growth in the assay with SK-MEL-5 melanoma is 36.3%; with UACC-62 melanoma, 35.9%; in the assay on LOX IMVI melanoma it was 37%; with SK-MEL-28 melanoma, 74.4%.

As to `CC(=O)CC(=O)c1ccccc1.[Cu+2]`, the growth in the assay with HCT-15 colon was 94.3%; with HT29 colon, 106%; in the assay on SNB-75 CNS, 121%; in the assay on SNB-19 CNS, 96.6%; in the assay on U251 CNS, 105%; in the assay with PC-3 prostate, 96.8%. The growth in the assay with SK-MEL-5 melanoma is 82.8%; in the assay on UACC-62 melanoma, 95.8%; in the assay with LOX IMVI melanoma, 83.9%; in the assay on SK-MEL-28 melanoma, 105%.

Consider `Cc1cc2c(C(C)C)c(O)c(O)c(/C=N/O)c2c(O)c1-c1c(C)cc2c(C(C)C)c(O)c(O)c(/C=N/O)c2c1O`, for which the growth with HCT-15 colon was 29.3%; in the assay on HT29 colon it was 1.38% (active); in the assay with SNB-75 CNS, 80.3%; in the assay on SNB-19 CNS it was 30.4%; in the assay with U251 CNS, 1.13% (active); in the assay on PC-3 prostate, 27.9%. Further, the growth in the assay on SK-MEL-5 melanoma is 16.3%; with UACC-62 melanoma, 9.12% (active); with LOX IMVI melanoma, -22.9% (active); in the assay with SK-MEL-28 melanoma, 19.8%.

In the case of `COc1ccc(NC(=O)c2ccc(Cl)cc2Cl)cc1`, the growth was 94% in the assay on HCT-15 colon; 100% with HT29 colon; 89.9% with SNB-75 CNS; 104% with SNB-19 CNS; 92.2% in the assay on U251 CNS; 98.8% in the assay on PC-3 prostate. For the same compound, the growth in the assay with SK-MEL-5 melanoma is 92.3%; in the assay with UACC-62 melanoma, 96.3%; in the assay on LOX IMVI melanoma, 98.2%; in the assay on SK-MEL-28 melanoma, 105%.

For the compound `O=C(/C=C/c1ccc(Cl)cc1)c1ccc(-n2cc(CN3CCN(c4cc5c(cc4F)c(=O)c(C(=O)O)cn5C4CC4)CC3)nn2)cc1`, the growth with HCT-15 colon was 95.8%; in the assay with HT29 colon, 78.2%; with SNB-75 CNS, 91.6%; with SNB-19 CNS it was 84.1%; with U251 CNS, 68.6%; with PC-3 prostate, 89%. Also, the growth in the assay on SK-MEL-5 melanoma was 81.6%; in the assay on UACC-62 melanoma, 74.6%; in the assay on LOX IMVI melanoma, 56.9%; in the assay with SK-MEL-28 melanoma, 85.4%.

In the case of `CCN1C(=O)N(CC)C2C1NN=c1s/c(=C\c3ccc(F)cc3)c(=O)n12` (stereo not given), the growth in the assay on HCT-15 colon is 13.9%; in the assay on HT29 colon, 3.48% (active); in the assay with SNB-75 CNS it was -1.81% (active); in the assay with SNB-19 CNS, 28%; with U251 CNS it was 9.98% (active); in the assay on PC-3 prostate, 25.4%. Besides, the growth is 16.8% in the assay on SK-MEL-5 melanoma, 28.8% in the assay on UACC-62 melanoma, 20% with LOX IMVI melanoma and 63% in the assay with SK-MEL-28 melanoma.

In the case of `O=C1C2C(c3cccs3)C=C(c3ccc(Cl)cc3)N2C(=S)N1c1ccccc1` (stereo not given), the growth with HCT-15 colon is 112%; in the assay with HT29 colon, 114%; in the assay with SNB-75 CNS, 97.9%; in the assay with SNB-19 CNS, 94.4%; in the assay on U251 CNS it was 97.9%; in the assay on PC-3 prostate, 85.7%. For the same compound, the growth in the assay with SK-MEL-5 melanoma is 97.8%; in the assay on UACC-62 melanoma it was 88.8%; in the assay on LOX IMVI melanoma, 98%; in the assay on SK-MEL-28 melanoma, 105%.

Consider `CCOC(=O)c1ccc2c(c1)[n+](=O)c(C(C)=O)c(C(F)(F)F)n2[O-]`, for which the growth was -36% (active) with HCT-15 colon; -0.876% (active) with HT29 colon; 25.6% in the assay with SNB-75 CNS; 17.4% in the assay with SNB-19 CNS; 6.13% (active) in the assay with U251 CNS; -45.7% (active) with PC-3 prostate. The growth in the assay with SK-MEL-5 melanoma is -94.3% (active); in the assay on UACC-62 melanoma, 2.99% (active); in the assay on LOX IMVI melanoma, -59.7% (active); in the assay on SK-MEL-28 melanoma, 27.9%.

Consider `Cn1cc(-c2nc(-c3c[nH]c4ccncc34)cs2)c2cc(F)ccc21`, for which the growth in the assay with HCT-15 colon was -81.8% (active); with HT29 colon it was -80.4% (active); in the assay on SNB-75 CNS it was -95% (active); in the assay on SNB-19 CNS, -80.3% (active); with U251 CNS it was -89.1% (active); in the assay on PC-3 prostate, -73.1% (active). In addition, the growth with SK-MEL-5 melanoma was -97.9% (active); in the assay on UACC-62 melanoma it was -85.7% (active); in the assay with LOX IMVI melanoma, -94.5% (active); in the assay with SK-MEL-28 melanoma, -95.1% (active).

With `O=C(CN1C(=O)c2ccccc2S1(=O)=O)Nc1nc(-c2cc3ccccc3oc2=O)cs1`, the growth in the assay on HCT-15 colon was 108%; in the assay with HT29 colon, 103%; with SNB-75 CNS, 97.3%; with SNB-19 CNS it was 101%; in the assay on U251 CNS, 99.2%; in the assay on PC-3 prostate it was 97.7%. For the same compound, the growth in the assay on SK-MEL-5 melanoma was 99.1%; with UACC-62 melanoma, 97.8%; in the assay with LOX IMVI melanoma, 99.5%; in the assay with SK-MEL-28 melanoma it was 107%.

Take `COc1ccccc1-c1nc2ccc3[nH]ncc3c2c2c1CCCC2`: the growth with HCT-15 colon was 88.6%; in the assay on HT29 colon it was 67.5%; in the assay with SNB-75 CNS it was 38.3%; in the assay with SNB-19 CNS, 85.6%; in the assay on U251 CNS, 96.7%; with PC-3 prostate, 82%. Also, the growth was 83.4% in the assay with SK-MEL-5 melanoma, 71.3% in the assay on UACC-62 melanoma, 80.5% in the assay with LOX IMVI melanoma and 89.2% in the assay on SK-MEL-28 melanoma.
